Records with an inconclusive call do not appear. A call without a number means that no potency is given here. The source made the active and inactive calls. Calls follow the shape of the dose curve; as a rule, active = well fitted curve in the direction sought with a large enough effect; inconclusive = small, poorly fitted or top-dose-only effect, or another doubt; inactive = no such curve, though single readings can be large; an effect the other way counts as inactive or inconclusive.
Key:
[1] = qHTS of pediatric cancer cell lines to identify multiple opportunities for drug repurposing: Primary screen for LAN-5 cells (AID 1347100); conditions: LAN-5 neuroblastoma viability, CellTiter-Glo luminescence, 48 h; series mostly up to 46 µM; also: potency is read from the fitted curve at half-maximal effect
Summary of the method: (§1)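 Cells (500-1,000/well) rested 5 h, then received compounds for 48 h; metabolically active cells were measured by CellTiter-Glo luminescence. Final concentrations spanned up to 46 µM (MIPE, 11-point) or 0.59 nM-46 µM (NPC, 8-point) in primary screens, 11-point in follow-ups.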

[2] = qHTS of pediatric cancer cell lines to identify multiple opportunities for drug repurposing: Primary screen for BT-12 cells (AID 1347101); conditions: BT-12 viability, CellTiter-Glo luminescence, 48 h; series mostly up to 57.3 µM; also: nearly all actives have a fitted effect of over 25% in size; also: potency is read from the fitted curve at half-maximal effect
Summary of the method: as §1

[3] = qHTS of pediatric cancer cell lines to identify multiple opportunities for drug repurposing: Primary screen for Rh18 cells (AID 1347102); conditions: Rh18 rhabdomyosarcoma viability, CellTiter-Glo luminescence, 48 h; series mostly up to 46 µM; also: nearly all actives have a fitted effect of over 65% in size; also: potency is read from the fitted curve at half-maximal effect
Summary of the method: as §1

[4] = qHTS of pediatric cancer cell lines to identify multiple opportunities for drug repurposing: Primary screen for OHS-50 cells (AID 1347103); conditions: OHS-50 osteosarcoma viability, CellTiter-Glo luminescence, 48 h; series mostly up to 57.3 µM; also: nearly all actives have a fitted effect of over 40% in size; also: potency is read from the fitted curve at half-maximal effect
Summary of the method: as §1

[5] = qHTS of pediatric cancer cell lines to identify multiple opportunities for drug repurposing: Primary screen for RD cells (AID 1347104); conditions: RD rhabdomyosarcoma viability, CellTiter-Glo luminescence, 48 h; series mostly up to 46 µM; also: nearly all actives have a fitted effect of over 55% in size; also: potency is read from the fitted curve at half-maximal effect
Summary of the method: (§2)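 Cells plated at 500-1,000/well in growth medium, compounds added after 5 h. MIPE tested at 11 points (from 0.78 nM), NPC at 8 points (from 0.59 nM). CellTiter-Glo luminescence after 48 h; concentration-response curves from primary screen.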

[6] = qHTS of pediatric cancer cell lines to identify multiple opportunities for drug repurposing: Primary screen for MG 63 (6-TG R) cells (AID 1347105); conditions: MG 63 (6-TG R) viability, CellTiter-Glo, 48 h; series mostly up to 46 µM; also: nearly all actives have a fitted effect of over 50% in size; also: potency is read from the fitted curve at half-maximal effect
Summary of the method: as §2

[7] = qHTS of pediatric cancer cell lines to identify multiple opportunities for drug repurposing: Primary screen for control Hh wild type fibroblast cells (AID 1347106); conditions: Hh wild-type fibroblast viability, CellTiter-Glo luminescence, 48 h; series mostly up to 46 µM; also: nearly all actives have a fitted effect of over 55% in size; also: potency is read from the fitted curve at half-maximal effect
Summary of the method: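 Viability after 48 h compound treatment at 37C, 500-1,000 cells/well, read as ATP luminescence with CellTiter-Glo. Primary screens used 11-point (MIPE, 0.78 nM-46 µM) or 8-point (NPC, 0.59 nM-46 µM) final concentrations; follow-up screens used 11-point dilutions.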

[8] = qHTS of pediatric cancer cell lines to identify multiple opportunities for drug repurposing: Primary screen for Rh30 cells (AID 1347107); conditions: Rh30 rhabdomyosarcoma viability, CellTiter-Glo luminescence, 48 h; series mostly up to 46 µM; also: nearly all actives have a fitted effect of over 75% in size; also: potency is read from the fitted curve at half-maximal effect
Summary of the method: as §1

[9] = qHTS of pediatric cancer cell lines to identify multiple opportunities for drug repurposing: Primary screen for Rh41 cells (AID 1347108); conditions: Rh41 rhabdomyosarcoma viability, CellTiter-Glo luminescence, 48 h; series mostly up to 46 µM; also: nearly all actives have a fitted effect of over 70% in size; also: potency is read from the fitted curve at half-maximal effect
Summary of the method: as §2

[10] = qHTS of pediatric cancer cell lines to identify multiple opportunities for drug repurposing: Confirmatory screen for A673 cells (AID 1347110); conditions: A673 Ewing sarcoma cell viability; series mostly up to 45.9 µM;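 also: cells exposed to compound for 48 h before the viability read; nearly all actives have a fitted effect of over 65% in size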; also: potency is read from the fitted curve at half-maximal effect
Summary of the method: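 Viability was read as ATP luminescence (CellTiter-Glo) after 48 h of compound exposure at 37 C in A673 cells seeded at 500-1,000/well. Titrations reached 46 uM final, with 11 points in the confirmatory screen. Concentration-response curves were fitted directly.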

[11] = qHTS of pediatric cancer cell lines to identify multiple opportunities for drug repurposing: Confirmatory screen for LAN-5 cells (AID 1347113); conditions: LAN-5 neuroblastoma cell viability; series mostly up to 45.9 µM; also: potency is read from the fitted curve at half-maximal effect; nearly all actives have a fitted effect of over 65% in size
Summary of the method: as §1

[12] = qHTS of pediatric cancer cell lines to identify multiple opportunities for drug repurposing: Confirmatory screen for DAOY cells (AID 1347114); conditions: DAOY medulloblastoma cells viability, cytotoxicity qHTS; series mostly up to 45.9 µM; also: nearly all actives have a fitted effect of over 65% in size; also: potency is read from the fitted curve at half-maximal effect
Summary of the method: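 Viability measured as metabolically active cells via CellTiter-Glo luminescence following 48 hours of compound exposure, 11-point dilutions in confirmatory testing. 500-1,000 cells/well plated 5 hours before dosing; controls were DMSO and 2.3 µM bortezomib.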

[13] = qHTS of pediatric cancer cell lines to identify multiple opportunities for drug repurposing: Confirmatory screen for NB-EBc1 cells (AID 1347115); conditions: NB-EBc1 neuroblastoma cells, viability (cytotoxicity); series mostly up to 45.9 µM;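 also: cells exposed to compound for 48 h before the viability read; nearly all actives have a fitted effect of over 45% in size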
Summary of the method: as §1

[14] = qHTS of pediatric cancer cell lines to identify multiple opportunities for drug repurposing: Confirmatory screen for MG 63 (6-TG R) cells (AID 1347119); conditions: MG-63 (6-TG resistant) osteosarcoma viability; series mostly up to 45.9 µM; also: potency is read from the fitted curve at half-maximal effect; nearly all actives have a fitted effect of over 55% in size
Summary of the method: as §1

[15] = qHTS of pediatric cancer cell lines to identify multiple opportunities for drug repurposing: Confirmatory screen for NB1643 cells (AID 1347109); conditions: NB1643 neuroblastoma cell viability; series mostly up to 45.9 µM; also: potency is read from the fitted curve at half-maximal effect; nearly all actives have a fitted effect of over 45% in size
Summary of the method: as §1

[16] = qHTS of pediatric cancer cell lines to identify multiple opportunities for drug repurposing: Confirmatory screen for SK-N-MC cells (AID 1347111); conditions: SK-N-MC cell viability; series mostly up to 45.9 µM;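 also: potency is read from the fitted curve at half-maximal effect; cells exposed to compound for 48 h before the readout; nearly all actives have a fitted effect of over 70% in size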
Summary of the method: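 Seed 500-1,000 cells/well; rest 5 h at 37 degrees C. Pin-transfer compounds, 11-point titration. Incubate 48 h. Add CellTiter-Glo, 15 min RT, read luminescence.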

[17] = qHTS of pediatric cancer cell lines to identify multiple opportunities for drug repurposing: Confirmatory screen for BT-37 cells (AID 1347117); conditions: BT-37 pediatric cancer cells, viability; series mostly up to 45.9 µM; also: potency is read from the fitted curve at half-maximal effect; nearly all actives have a fitted effect of over 55% in size
Summary of the method: as §1

[18] = qHTS of pediatric cancer cell lines to identify multiple opportunities for drug repurposing: Confirmatory screen for TC32 cells (AID 1347118); conditions: TC32 Ewing sarcoma cells viability qHTS; series mostly up to 45.9 µM
Summary of the method: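 TC32 cells, 500-1,000/well in growth medium, compound-treated 48 h at 37 °C; viability from CellTiter-Glo luminescence. Primary screen: MIPE 11-point (0.78 nM–46 µM final), NPC 8-point (0.59 nM–46 µM final); confirmatory at 11-point dilutions.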

Row | SMILES | Potency [1] | Potency [2] | Potency [3] | Potency [4] | Potency [5] | Potency [6] | Potency [7] | Potency [8] | Potency [9] | Potency [10] | Potency [11] | Potency [12] | Potency [13] | Potency [14] | Potency [15] | Potency [16] | Potency [17] | Potency [18]
1 | CN[C@@H]1[C@@H](O)[C@@H](O[C@@H]2[C@@H](O)[C@H](O[C@H]3O[C@H](CN)[C@@H](O)[C@H](O)[C@@H]3O)[C@@H](N)C[C@@H]2NC(=O)[C@@H](O)CN)OC[C@]1(C)O | inactive | inactive | inactive | inactive | inactive | inactive | inactive | inactive | inactive |  |  |  |  |  |  |  |  | 
2 | C[C@@H](O)[C@H]1C(=O)N2C(C(=O)OCOC(=O)C(C)(C)C)=C(SC3CN(C4=NCCS4)C3)[C@H](C)[C@H]12 | inactive | inactive | inactive | inactive | inactive | inactive | inactive | inactive | inactive |  |  |  |  |  |  |  |  | 
3 | NCC1CCC(C(=O)O)CC1 (stereo not drawn) | inactive | inactive | inactive | inactive | inactive | inactive | inactive | inactive | inactive |  |  |  |  |  |  |  |  | 
4 | C[C@]12CCC3=C4CCC(=O)C=C4CC[C@@H]3[C@H]1CC[C@@]2(O)CC#N | inactive | inactive | inactive | inactive | inactive | inactive | inactive | inactive | inactive |  |  |  |  |  |  |  |  | 
5 | CS(=O)(=O)c1ccc(C2=C(c3ccccc3)C(=O)OC2)cc1 | inactive | inactive | inactive | inactive | inactive | inactive | inactive | inactive | inactive |  |  |  |  |  |  |  |  | 
6 | CNC(=O)c1cc(Oc2ccc(NC(=O)Nc3ccc(Cl)c(C(F)(F)F)c3)c(F)c2)ccn1 | 20.9 µM (active) | 12.2 µM (active) | 23.5 µM (active) | 10.9 µM (active) | 16.6 µM (active) | 23.5 µM (active) | inactive |  |  |  |  |  |  |  |  |  |  | 
7 | CC=C1C2C=C(C)CC1(N)c1ccc(=O)[nH]c1C2 (stereo not drawn) | inactive | inactive | inactive | inactive | inactive | inactive | inactive | inactive | inactive |  |  |  |  |  |  |  |  | 
8 | CN(C)CCN(C)C(=O)c1ccc(NC(=O)Nc2ccc(-c3nc(N4CCOCC4)c4ccn(CC(F)(F)F)c4n3)cc2)cc1 | 2.64 µM (active) | 3.06 µM (active) | 0.187 µM (active) | 0.0432 µM (active) | 0.372 µM (active) | 0.187 µM (active) | 0.0526 µM (active) |  | 0.166 µM (active) | 0.293 µM (active) | 0.414 µM (active) | 20.8 µM (active) | inactive | 0.329 µM (active) |  |  |  | 
9 | C[C@@]1(c2cc(-c3cncnc3)c(F)cc2F)CCSC(N)=N1 | 3.72 µM (active) | 3.85 µM (active) | inactive | 2.73 µM (active) | 2.09 µM (active) | inactive | inactive | inactive | inactive | inactive |  | inactive |  | 9.27 µM (active) | 20.8 µM (active) | 7.37 µM (active) | 11.7 µM (active) | 8.27 µM (active)
10 | Cc1cnc(Nc2cccc(CN3CCOCC3)c2)nc1Nc1cccc(S(=O)(=O)NC(C)(C)C)c1 | 1.48 µM (active) | 13.7 µM (active) | 8.33 µM (active) | 3.43 µM (active) | 13.2 µM (active) | 7.43 µM (active) |  | 8.33 µM (active) | 6.62 µM (active) |  |  |  |  |  |  |  |  | 
11 | CCOC(=O)[C@@H](N)CCC(=O)N[C@@H](CSCc1ccccc1)C(=O)N[C@@H](C(=O)OCC)c1ccccc1 | inactive | inactive | inactive | inactive | inactive | inactive | inactive | inactive | inactive |  |  |  |  |  |  |  |  | 
12 | CC[C@H](C)C(=O)O[C@H]1C[C@H](O)C=C2C=C[C@H](C)[C@H](CC[C@@H](O)C[C@@H](O)CC(=O)O)[C@H]21 | inactive | inactive | inactive | inactive | inactive | inactive | inactive | inactive | inactive |  |  |  |  |  |  |  |  | 
13 | COc1nc(C)cnc1NS(=O)(=O)c1cccnc1-c1ccc(-c2nnco2)cc1 | inactive | inactive | inactive | inactive | inactive | inactive | inactive | inactive | inactive |  |  |  |  |  |  |  |  | 
14 | COc1nccc(-c2c(-c3ccc(F)cc3)ncn2C2CCC(O)CC2)n1 (stereo not drawn) | inactive | inactive | inactive | inactive | inactive | inactive | inactive |  | inactive |  |  |  |  |  |  |  |  | 
15 | O=C1CCCC(=O)C1C(=O)c1ccc(C(F)(F)F)cc1[N+](=O)[O-] | inactive | inactive | inactive | inactive | inactive | inactive | inactive | inactive | inactive |  |  |  |  |  |  |  |  | 
16 | O=C(O)C1=CC(O)C(O)[C@H](O)C1 (stereo partly drawn) | inactive | inactive | inactive | inactive | inactive | inactive | inactive | inactive | inactive |  |  |  |  |  |  |  |  | 
17 | CC(C)(CO)[C@@H](O)C(=O)NCCC(=O)O | inactive | inactive | inactive | inactive | inactive | inactive | inactive | inactive | inactive |  |  |  |  |  |  |  |  | 
18 | CCN(CC)CCCCNc1nc2cc(Cl)c(Cl)cc2nc1-c1ccc(-c2cccs2)s1 | 26.4 µM (active) | 34.3 µM (active) | 18.7 µM (active) | 19.3 µM (active) | 18.7 µM (active) | 18.7 µM (active) | inactive |  | 23.5 µM (active) |  |  |  |  |  |  |  |  | 
